This excerpt belongs to a sample that is enriched for hits.
Shiga toxin inh: Shiga toxin inhibition | Vero cells, Shiga toxin protein synthesis inhibition reporter | inhibition, % at 38.7 µM | 290,000 tested, 9.2% active; in the data active = inhibition mostly above about 28%, no sharp cut-off; inactive = mostly below about 43%
RE007 growth inh: less growth of the S. pombe RE007 Vpr strain; AID 651644; S. pombe RE007 Vpr strain, BacTiter-Glo ATP luminescence, 24 h; 360,000 tested, 0.21% active; Potency, µM (highest dose often 92.2 µM), usual class: inhibitors; active = well fitted falling curve with a large enough effect; inconclusive = small, poorly fitted or top-dose-only effect; inactive = no such curve, though single readings can be large or run the other way; note: nearly all actives have a fitted effect of over 50% in size
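Fission yeast strain RE007, carrying one chromosomally integrated HIV-1 vpr copy, was seeded at OD 0.01 in PMG+AL medium with 23 nL pinned compound. After 24 h at 30 °C and 99% humidity, viability was read by BacTiter-Glo luminescence.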
Tb PYK inh: blocks Trypanosoma brucei pyruvate kinase. TbPYK enzyme, Kinase-Glo Plus ATP luminescence, 45 min. Potency, µM (top dose mostly 76.8 µM), usual class: inhibitors. 410,000 tested, 0.12% active. AID 624173; note: nearly all actives have a fitted effect of over 50% in size
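Luminescent Kinase-Glo Plus end-point after 45 min room-temperature reaction of T. brucei pyruvate kinase started with 130 uM ADP (final). Buffer TEA 50 mM pH 7.2 with KCl, MgCl2, BSA, Tween-20; titration-based qHTS with fitted concentration-effect curves.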
CHX counter: affects cycloheximide protein synthesis inhibition readout, counter-screen; cell reporter, cycloheximide protein synthesis inhibition counterscreen; max response, %; 300,000 tested, 12% active; in the data active = max response mostly above about 13%, no sharp cut-off; inactive = mostly below about 14%; note: read at 38.3 µM for the half of the compounds with a filed dose
LmPK inhibitor: LmPK (Leishmania mexicana) enzyme inhibition; Q27686; purified LmPK, Kinase-Glo ATP luminescence, 1 h; Potency, µM (top dose mostly 57.5 µM), hits mostly inhibitors; 290,000 tested, 0.37% active; AID 1721
Target sequence (Q27686 whole entry, looked up): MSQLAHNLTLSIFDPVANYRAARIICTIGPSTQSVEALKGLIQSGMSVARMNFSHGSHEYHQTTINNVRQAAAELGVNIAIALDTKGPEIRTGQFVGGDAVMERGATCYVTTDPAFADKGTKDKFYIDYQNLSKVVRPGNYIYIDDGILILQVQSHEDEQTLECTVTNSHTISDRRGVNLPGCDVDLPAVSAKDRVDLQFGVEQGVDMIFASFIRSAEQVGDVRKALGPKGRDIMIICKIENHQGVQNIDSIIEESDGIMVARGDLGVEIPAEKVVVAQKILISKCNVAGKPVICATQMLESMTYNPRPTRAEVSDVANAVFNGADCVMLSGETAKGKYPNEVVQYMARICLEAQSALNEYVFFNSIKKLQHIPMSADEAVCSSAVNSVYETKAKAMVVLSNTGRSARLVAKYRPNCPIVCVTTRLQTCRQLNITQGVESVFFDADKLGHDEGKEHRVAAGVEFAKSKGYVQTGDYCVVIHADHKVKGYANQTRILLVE
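qHTS format; LmPK 0.1 nM; substrates PEP 0.5 mM and ADP 0.1 mM. One-hour room-temperature incubation, then coupled luciferase luminescence; 0.5 nM enzyme wells mark activation.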
FBPA Giardia inh: inhibitors of Giardia lamblia fructose-1,6-bisphosphate aldolase. A8B2U2. purified Giardia FBPA. Potency, µM (series often up to 59.6 µM), actives largely listed as inhibitors. 290,000 tested, 0.71% active. AID 2451; note: nearly all actives have a fitted effect of over 55% in size
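Giardia FBPA (40 nM reagent) was preincubated 10 min at RT with compound (up to 57.5 uM final), then substrate plus GAPDH/TPI/NAD/arsenate coupling system with diaphorase/resazurin was added; resorufin fluorescence (525/598 nm) was read after 20 min.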
LmPK confirm: Inhibits Leishmania mexicana pyruvate kinase, confirmation; shares compounds with LmPK inhibitor; purified LmPK, Kinase-Glo ATP luminescence, 1 h; Potency, µM (doses to about 57.5 µM), most hits filed as inhibitors; 150 tested, 40% active;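 active = compounds giving a full or partial concentration-response curve, as inhibitors or activators; inconclusive = weak, top-dose-only or unclear curve responses; inactive = no response at any tested dose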
Hits are given with their value; [ ] = dose if it differs, or a comment. Unless noted, calls come from the whole dose curve; as a rule, active = well fitted curve in the direction sought with a large enough effect; inconclusive = small, poorly fitted or top-dose-only effect, or another doubt; inactive = no such curve, though single readings can be large; an effect the other way counts as inactive or inconclusive.

Screening CN(C)c1nc2c(c(N)nn2-c2ccc(Cl)cc2)c(=O)o1 returned Shiga toxin inh inactive, RE007 growth inh inactive, Tb PYK inh inactive, CHX counter inactive, LmPK inhibitor inactive, FBPA Giardia inh inactive and LmPK confirm inactive.
COc1ccc(N=Nc2n(C)c3ccccc3[n+]2C)cc1 was read as Shiga toxin inh inactive, CHX counter inactive, LmPK inhibitor 1.4µM, FBPA Giardia inh inconclusive and LmPK confirm 13µM.
For COc1cc(/C=N/N2C(C)CCCC2C)cc(OC)c1O (configuration not stated) the results were Shiga toxin inh inactive, RE007 growth inh inactive, Tb PYK inh inactive, CHX counter inactive, LmPK inhibitor 2µM, FBPA Giardia inh inactive and LmPK confirm inconclusive.
For CCOC(=O)c1cnn(-c2cc(Oc3ccccc3)ncn2)c1N the results were Shiga toxin inh inactive, RE007 growth inh inactive, Tb PYK inh inactive, CHX counter inactive, LmPK inhibitor inactive and FBPA Giardia inh inactive.
For CCN1C(=O)C2(SC(NC(C)=O)=NN2C(C)=O)c2cc(C)ccc21 (configuration not stated) the results were Shiga toxin inh inactive, RE007 growth inh inactive, Tb PYK inh inactive, CHX counter inactive, LmPK inhibitor inactive, FBPA Giardia inh inactive and LmPK confirm inactive.
`O=C(CSc1nnc(-c2ccc(F)cc2)o1)NC1CCCCC1` gave Shiga toxin inh inactive, RE007 growth inh inactive, Tb PYK inh inactive, CHX counter inactive, LmPK inhibitor inactive and FBPA Giardia inh inactive.
Screening COn1c(-c2ccccc2)nc2ncccc21 returned Shiga toxin inh inactive, RE007 growth inh inactive, Tb PYK inh inactive, CHX counter inactive, LmPK inhibitor inactive and FBPA Giardia inh inactive.
`Cc1ccc(CN2CCC(CNC(=O)c3ccc(NC(=O)C4=CSCCO4)cc3)CC2)cc1` gave Shiga toxin inh inactive, RE007 growth inh inactive, Tb PYK inh inactive, CHX counter inactive and LmPK inhibitor inactive.
For O=C(COc1ccc(Cl)cc1)N(Cc1ccccc1)c1nc(-c2ccccc2)cs1 the results were Shiga toxin inh inactive, RE007 growth inh inactive, Tb PYK inh inactive, CHX counter inactive, LmPK inhibitor inactive and FBPA Giardia inh inactive.
Screening c1c2c(cc3sc(N4CCCCC4)nc13)OCO2 returned Shiga toxin inh inactive, RE007 growth inh 45µM, Tb PYK inh inconclusive, CHX counter inactive, LmPK inhibitor 7.1µM, FBPA Giardia inh inactive and LmPK confirm 18µM.
COc1ccc(Br)c(Cn2c(C)c(C(=O)NCc3cccc([N+](=O)[O-])c3)sc2=O)c1 was read as RE007 growth inh inactive[18.4 µM] and Tb PYK inh inactive.
For CCOC(=O)c1cccc(-c2ccc(C=O)o2)c1 the results were Shiga toxin inh 116, RE007 growth inh inactive, Tb PYK inh inactive, CHX counter 47, LmPK inhibitor inactive and FBPA Giardia inh inactive.
`O=C(CSc1nnc(-c2ccco2)o1)NC1CCCCCC1` gave Shiga toxin inh inactive, RE007 growth inh inactive, Tb PYK inh inactive, CHX counter inactive, LmPK inhibitor inactive and FBPA Giardia inh inactive.
O=C(N/N=C/c1ccc(-c2cccc([N+](=O)[O-])c2)o1)c1ccc([N+](=O)[O-])cc1 was read as Shiga toxin inh inactive, RE007 growth inh inactive, Tb PYK inh inactive, CHX counter inactive, LmPK inhibitor inactive and FBPA Giardia inh inactive.
C[N+](C)(C)CCC(=O)c1cccc2ccccc12 was read as FBPA Giardia inh inactive.
Screening C=C(C)C(=O)/C=C/c1ccc(Br)cc1 returned FBPA Giardia inh inactive.
`CN(Cc1cn(C)nc1-c1cccc(Cl)c1)Cc1nccn1C` gave Shiga toxin inh inactive, RE007 growth inh inactive, Tb PYK inh inactive, CHX counter inactive, LmPK inhibitor inactive, FBPA Giardia inh inactive and LmPK confirm inactive.
For CC1=CC(C)(C)N(C(=O)c2ccccc2)c2ccc(C)cc21 the results were Shiga toxin inh inactive, Tb PYK inh inactive, CHX counter inactive, LmPK inhibitor inactive, FBPA Giardia inh inactive and LmPK confirm inactive.
For C=C(C)Cc1c(C)c(C#N)c2[nH]c3ccccc3n2c1=O the results were Shiga toxin inh inactive, RE007 growth inh inactive, Tb PYK inh inactive, CHX counter inactive, LmPK inhibitor inactive and FBPA Giardia inh inconclusive.
`Cc1cccc(C(=O)NCC(c2ccco2)S(=O)(=O)c2cccs2)c1` (configuration not stated) gave Tb PYK inh inactive.
Screening CC1CC(C)CN(C(=O)CSc2nnc(-c3ccc(Cl)cc3)o2)C1 (configuration not stated) returned Shiga toxin inh inactive, RE007 growth inh inactive, Tb PYK inh inactive, CHX counter inactive, LmPK inhibitor inactive and FBPA Giardia inh inactive.
Screening Cn1cc(Cl)c(C(=O)Nc2nc3ccccc3s2)n1 returned Shiga toxin inh 70.7, RE007 growth inh inactive, Tb PYK inh inactive, CHX counter 42.4, LmPK inhibitor 7.94µM, FBPA Giardia inh inactive and LmPK confirm inconclusive.
For CN(CC(=O)Nc1cccc(F)c1)C(=O)CCc1nc2cc(S(=O)(=O)N3CCOCC3)ccc2n1C the results were RE007 growth inh inactive and Tb PYK inh inactive.
Screening C=C(C)[C@H]1CC=C(C)/C(=N/NC(=O)CNc2ccccc2OC)C1 returned Shiga toxin inh inactive, RE007 growth inh inactive, Tb PYK inh inactive, CHX counter inactive, LmPK inhibitor inactive, FBPA Giardia inh inactive and LmPK confirm inactive.
Screening COc1ccc(C2=CC(c3ccc(F)cc3)n3nnnc3N2)cc1 (configuration not stated) returned Shiga toxin inh inactive, RE007 growth inh inactive, Tb PYK inh inactive, CHX counter inactive, LmPK inhibitor inactive and FBPA Giardia inh inactive.
For Cc1cc(NC(=O)c2ccccc2)ncc1NC(=O)c1ccco1 the results were Shiga toxin inh 87, RE007 growth inh inconclusive, Tb PYK inh inconclusive, CHX counter 18, LmPK inhibitor 14µM, FBPA Giardia inh inconclusive and LmPK confirm 16µM.
For Cc1cc(CN(C)Cc2cn(C)nc2-c2ccc(Oc3ccccc3)cc2)on1 the results were Shiga toxin inh inactive, RE007 growth inh inactive, Tb PYK inh inactive, CHX counter inactive, LmPK inhibitor inactive, FBPA Giardia inh inactive and LmPK confirm inactive.
For COC(=O)CSc1ccc2nnc(-c3ccc(F)cc3)n2n1 the results were Shiga toxin inh inactive, RE007 growth inh inactive, Tb PYK inh inactive, CHX counter inactive, LmPK inhibitor inactive, FBPA Giardia inh inactive and LmPK confirm inactive.
`O=C(c1ccc(C(F)(F)F)cc1)C1CCCN(C(=O)CN2CCCC2=O)C1` (configuration not stated) gave Shiga toxin inh inactive, RE007 growth inh inactive, Tb PYK inh inactive, CHX counter inactive, LmPK inhibitor inactive and FBPA Giardia inh inactive.
`O=S(=O)(NCc1ccccc1)c1ccc(NC(=S)NCc2ccco2)cc1` gave RE007 growth inh inactive, Tb PYK inh inactive, CHX counter inactive, LmPK inhibitor inactive and FBPA Giardia inh inactive.
